Consider seven compounds from ChEMBL document CHEMBL1961873, “Compounds: GSK PKIS; Assays: Nanosyn kinase panel” (2012).

Experiment [1] addresses Dual specificity protein kinase CLK3 (Homo sapiens) (UniProt P49761). Conditions: at 1 µM.
In experiment [2] the target is Dual specificity tyrosine-phosphorylation-regulated kinase 1A (Homo sapiens) (UniProt Q13627). As to conditions: at 0.1 µM.
For experiment [3] the target is unchanged. Conditions: at 1 µM.
Experiment [4] addresses Dual specificity tyrosine-phosphorylation-regulated kinase 1B (Homo sapiens) (UniProt Q9Y463). Conditions: at 0.1 µM.
For experiment [5] the target is unchanged. Conditions: at 1 µM.
The target of experiment [6] is T1, Dual specificity tyrosine-phosphorylation-regulated kinase 2 (Homo sapiens) (UniProt Q92630).
T1 sequence (whole entry): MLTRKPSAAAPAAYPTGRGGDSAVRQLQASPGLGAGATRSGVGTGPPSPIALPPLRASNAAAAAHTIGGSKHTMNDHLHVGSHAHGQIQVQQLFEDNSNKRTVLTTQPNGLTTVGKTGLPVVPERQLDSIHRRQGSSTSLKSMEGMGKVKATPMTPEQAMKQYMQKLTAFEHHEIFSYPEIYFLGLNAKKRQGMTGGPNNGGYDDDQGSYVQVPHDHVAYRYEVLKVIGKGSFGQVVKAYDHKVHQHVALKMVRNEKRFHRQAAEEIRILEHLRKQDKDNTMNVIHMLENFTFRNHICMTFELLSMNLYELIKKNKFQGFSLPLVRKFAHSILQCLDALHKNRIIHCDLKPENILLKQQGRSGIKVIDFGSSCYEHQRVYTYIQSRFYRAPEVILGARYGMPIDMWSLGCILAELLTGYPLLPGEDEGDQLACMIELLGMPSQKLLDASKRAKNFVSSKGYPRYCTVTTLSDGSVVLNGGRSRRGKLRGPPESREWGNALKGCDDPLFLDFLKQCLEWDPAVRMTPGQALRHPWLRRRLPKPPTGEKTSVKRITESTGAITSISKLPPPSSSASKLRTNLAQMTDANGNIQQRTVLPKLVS
Conditions: at 0.1 µM.

The target of experiment [7] is T1, Dual specificity tyrosine-phosphorylation-regulated kinase 2 (Homo sapiens). Conditions: at 1 µM.
The target in experiment [8] is Glycogen synthase kinase-3 alpha (Homo sapiens) (UniProt P49840). As to conditions: at 0.1 µM.
Glycogen synthase kinase-3 alpha (Homo sapiens), sequence (P49840 2-483 limits assumed): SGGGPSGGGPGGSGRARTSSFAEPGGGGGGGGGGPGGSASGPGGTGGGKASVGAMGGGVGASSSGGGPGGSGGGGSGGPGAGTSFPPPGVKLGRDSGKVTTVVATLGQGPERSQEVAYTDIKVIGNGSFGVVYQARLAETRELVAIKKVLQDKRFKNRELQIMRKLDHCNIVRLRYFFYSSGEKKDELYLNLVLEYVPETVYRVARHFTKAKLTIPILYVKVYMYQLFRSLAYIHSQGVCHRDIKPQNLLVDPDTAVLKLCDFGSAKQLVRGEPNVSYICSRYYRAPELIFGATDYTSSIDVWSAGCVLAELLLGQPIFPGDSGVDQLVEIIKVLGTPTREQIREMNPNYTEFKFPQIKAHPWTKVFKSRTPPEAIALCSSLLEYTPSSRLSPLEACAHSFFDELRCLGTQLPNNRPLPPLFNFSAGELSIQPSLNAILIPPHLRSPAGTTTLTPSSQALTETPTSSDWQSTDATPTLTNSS
Experiment [9] has the same target. Conditions: at 1 µM.
The target of experiment [10] is Glycogen synthase kinase-3 beta (Homo sapiens) (UniProt P49841). As to conditions: at 0.1 µM.
Glycogen synthase kinase-3 beta (Homo sapiens), sequence (P49841 whole entry, looked up): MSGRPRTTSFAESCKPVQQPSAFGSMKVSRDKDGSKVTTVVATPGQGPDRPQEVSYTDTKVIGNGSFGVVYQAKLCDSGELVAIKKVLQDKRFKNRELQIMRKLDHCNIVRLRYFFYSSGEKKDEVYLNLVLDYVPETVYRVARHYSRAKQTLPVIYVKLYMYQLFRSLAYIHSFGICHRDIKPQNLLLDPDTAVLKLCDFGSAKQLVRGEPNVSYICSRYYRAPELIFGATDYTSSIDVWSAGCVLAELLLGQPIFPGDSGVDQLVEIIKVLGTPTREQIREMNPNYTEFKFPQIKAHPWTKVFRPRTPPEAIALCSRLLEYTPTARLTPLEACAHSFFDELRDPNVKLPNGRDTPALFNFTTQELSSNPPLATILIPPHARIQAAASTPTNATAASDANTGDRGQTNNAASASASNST
Experiment [11] has the same target. Conditions: at 1 µM.
Experiment [12] deals with Homeodomain-interacting protein kinase 1 (Homo sapiens) (UniProt Q86Z02). As to conditions: at 0.1 µM.
Homeodomain-interacting protein kinase 1 (Homo sapiens), sequence (Q86Z02 whole entry, looked up): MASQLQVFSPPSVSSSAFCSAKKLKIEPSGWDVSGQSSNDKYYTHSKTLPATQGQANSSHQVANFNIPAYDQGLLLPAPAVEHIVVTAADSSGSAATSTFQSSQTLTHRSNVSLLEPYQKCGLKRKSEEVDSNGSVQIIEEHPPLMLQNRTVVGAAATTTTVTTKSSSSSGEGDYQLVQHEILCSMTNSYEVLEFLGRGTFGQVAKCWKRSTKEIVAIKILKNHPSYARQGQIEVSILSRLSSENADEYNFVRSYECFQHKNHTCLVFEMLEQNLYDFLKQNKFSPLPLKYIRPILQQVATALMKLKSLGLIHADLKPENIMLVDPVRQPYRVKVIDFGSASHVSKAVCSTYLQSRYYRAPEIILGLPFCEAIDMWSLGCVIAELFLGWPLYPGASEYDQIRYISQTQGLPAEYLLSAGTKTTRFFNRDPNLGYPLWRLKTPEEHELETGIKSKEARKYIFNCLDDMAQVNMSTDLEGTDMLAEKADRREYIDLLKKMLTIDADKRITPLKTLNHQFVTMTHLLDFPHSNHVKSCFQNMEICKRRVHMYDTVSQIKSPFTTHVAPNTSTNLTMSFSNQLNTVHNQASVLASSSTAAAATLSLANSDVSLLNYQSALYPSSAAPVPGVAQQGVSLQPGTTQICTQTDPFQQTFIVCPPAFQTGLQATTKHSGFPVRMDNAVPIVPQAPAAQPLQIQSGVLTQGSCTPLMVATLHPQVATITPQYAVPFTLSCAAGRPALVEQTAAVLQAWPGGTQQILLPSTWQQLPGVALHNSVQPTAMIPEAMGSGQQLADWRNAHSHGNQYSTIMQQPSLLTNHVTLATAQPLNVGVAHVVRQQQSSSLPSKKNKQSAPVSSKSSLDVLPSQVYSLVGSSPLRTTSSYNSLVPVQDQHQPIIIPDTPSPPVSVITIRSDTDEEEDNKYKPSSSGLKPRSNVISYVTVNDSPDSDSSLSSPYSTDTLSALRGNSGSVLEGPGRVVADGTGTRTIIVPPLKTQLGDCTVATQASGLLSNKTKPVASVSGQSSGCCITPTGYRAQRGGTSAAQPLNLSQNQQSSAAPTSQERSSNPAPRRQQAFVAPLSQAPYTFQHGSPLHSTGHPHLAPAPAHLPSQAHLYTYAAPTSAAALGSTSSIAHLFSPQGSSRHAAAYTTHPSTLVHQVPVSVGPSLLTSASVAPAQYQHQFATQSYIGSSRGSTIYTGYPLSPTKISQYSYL
The target is the same in experiment [13]. Conditions: at 1 µM.
In experiment [14] the target is T2, Homeodomain-interacting protein kinase 4 (Homo sapiens) (UniProt Q8NE63).
T2 sequence (whole entry): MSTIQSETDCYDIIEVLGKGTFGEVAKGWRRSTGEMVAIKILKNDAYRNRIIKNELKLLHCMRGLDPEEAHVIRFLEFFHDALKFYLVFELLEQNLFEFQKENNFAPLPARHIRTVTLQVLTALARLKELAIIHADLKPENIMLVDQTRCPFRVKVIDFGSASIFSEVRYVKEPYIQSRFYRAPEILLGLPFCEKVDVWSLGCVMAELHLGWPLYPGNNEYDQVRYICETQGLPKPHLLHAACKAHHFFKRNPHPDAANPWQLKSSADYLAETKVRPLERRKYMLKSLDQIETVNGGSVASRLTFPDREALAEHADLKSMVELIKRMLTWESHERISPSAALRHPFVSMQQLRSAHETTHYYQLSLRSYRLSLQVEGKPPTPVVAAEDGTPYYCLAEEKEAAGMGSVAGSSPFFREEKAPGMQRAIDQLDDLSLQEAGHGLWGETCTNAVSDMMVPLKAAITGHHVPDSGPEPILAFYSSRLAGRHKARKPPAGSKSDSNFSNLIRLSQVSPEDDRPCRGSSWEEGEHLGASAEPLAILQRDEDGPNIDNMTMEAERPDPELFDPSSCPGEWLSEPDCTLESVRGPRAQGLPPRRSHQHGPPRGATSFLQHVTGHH
Conditions: at 0.1 µM.

Experiment [15] concerns the target T2, Homeodomain-interacting protein kinase 4 (Homo sapiens). Conditions: at 1 µM.
Experiment [16] has as its target Mitogen-activated protein kinase 9 (Homo sapiens) (UniProt P45984). As to conditions: at 0.1 µM.
For experiment [17] the target is unchanged. As to conditions: at 1 µM.
Experiment [18] concerns the target Mitogen-activated protein kinase 1 (Homo sapiens) (UniProt P28482). As to conditions: at 0.1 µM.
Experiment [19] has the same target. As to conditions: at 1 µM.
Experiment [20] deals with Mitogen-activated protein kinase 3 (Homo sapiens) (UniProt P27361). Conditions: at 0.1 µM.
Mitogen-activated protein kinase 3 (Homo sapiens), sequence (P27361 whole entry): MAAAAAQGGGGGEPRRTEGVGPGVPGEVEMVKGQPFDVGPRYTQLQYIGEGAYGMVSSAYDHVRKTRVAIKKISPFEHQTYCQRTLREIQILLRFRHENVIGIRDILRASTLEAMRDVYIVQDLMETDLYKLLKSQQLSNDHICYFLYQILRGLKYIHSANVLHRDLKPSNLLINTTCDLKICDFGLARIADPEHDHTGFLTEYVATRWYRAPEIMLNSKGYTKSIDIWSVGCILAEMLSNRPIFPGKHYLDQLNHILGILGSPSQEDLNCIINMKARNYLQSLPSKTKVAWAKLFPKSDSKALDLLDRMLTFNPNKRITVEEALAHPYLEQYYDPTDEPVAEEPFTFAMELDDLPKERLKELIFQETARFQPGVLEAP

Dual specificity tyrosine-phosphorylation-regulated kinase 1B (Homo sapiens), sequence (Q9Y463 whole entry, looked up): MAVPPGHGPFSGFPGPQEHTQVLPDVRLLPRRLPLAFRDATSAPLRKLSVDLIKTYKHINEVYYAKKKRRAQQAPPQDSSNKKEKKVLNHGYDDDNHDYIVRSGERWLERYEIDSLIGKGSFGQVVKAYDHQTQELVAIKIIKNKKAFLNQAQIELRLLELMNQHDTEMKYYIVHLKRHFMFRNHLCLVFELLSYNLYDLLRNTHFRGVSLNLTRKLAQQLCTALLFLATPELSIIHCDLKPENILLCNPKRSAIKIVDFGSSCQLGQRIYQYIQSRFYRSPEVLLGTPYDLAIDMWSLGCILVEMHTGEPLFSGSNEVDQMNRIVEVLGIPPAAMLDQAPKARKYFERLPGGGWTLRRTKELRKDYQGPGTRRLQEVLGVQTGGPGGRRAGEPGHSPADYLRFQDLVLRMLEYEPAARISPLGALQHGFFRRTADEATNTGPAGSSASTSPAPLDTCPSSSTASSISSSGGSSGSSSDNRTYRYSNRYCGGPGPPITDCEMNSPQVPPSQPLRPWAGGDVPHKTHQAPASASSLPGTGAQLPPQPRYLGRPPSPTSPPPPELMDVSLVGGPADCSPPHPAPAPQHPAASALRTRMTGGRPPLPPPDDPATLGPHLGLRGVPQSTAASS
Mitogen-activated protein kinase 1 (Homo sapiens), sequence (P28482 whole entry): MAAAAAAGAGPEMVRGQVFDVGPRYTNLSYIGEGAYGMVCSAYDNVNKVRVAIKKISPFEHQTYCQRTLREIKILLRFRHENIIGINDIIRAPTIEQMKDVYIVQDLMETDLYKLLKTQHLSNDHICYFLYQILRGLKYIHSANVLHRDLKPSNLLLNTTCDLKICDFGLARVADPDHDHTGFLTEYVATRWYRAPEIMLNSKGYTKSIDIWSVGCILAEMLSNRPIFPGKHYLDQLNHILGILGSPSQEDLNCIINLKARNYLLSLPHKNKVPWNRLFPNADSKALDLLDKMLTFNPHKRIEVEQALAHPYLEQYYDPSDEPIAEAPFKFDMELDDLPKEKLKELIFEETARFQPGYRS
Dual specificity protein kinase CLK3 (Homo sapiens), sequence (P49761 whole entry, looked up): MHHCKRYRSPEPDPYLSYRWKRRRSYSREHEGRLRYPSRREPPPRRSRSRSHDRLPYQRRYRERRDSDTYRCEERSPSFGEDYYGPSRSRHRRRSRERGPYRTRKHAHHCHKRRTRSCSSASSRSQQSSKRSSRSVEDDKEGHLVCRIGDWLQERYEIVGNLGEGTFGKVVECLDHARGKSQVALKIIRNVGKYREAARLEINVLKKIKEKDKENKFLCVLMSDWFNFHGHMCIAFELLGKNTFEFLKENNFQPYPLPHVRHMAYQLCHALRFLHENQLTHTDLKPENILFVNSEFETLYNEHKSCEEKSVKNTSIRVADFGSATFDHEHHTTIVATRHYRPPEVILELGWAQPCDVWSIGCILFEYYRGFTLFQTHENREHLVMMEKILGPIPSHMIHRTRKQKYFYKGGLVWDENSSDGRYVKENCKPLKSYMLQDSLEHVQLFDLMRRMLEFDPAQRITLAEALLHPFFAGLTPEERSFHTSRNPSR
Mitogen-activated protein kinase 9 (Homo sapiens), sequence (P45984 whole entry, looked up): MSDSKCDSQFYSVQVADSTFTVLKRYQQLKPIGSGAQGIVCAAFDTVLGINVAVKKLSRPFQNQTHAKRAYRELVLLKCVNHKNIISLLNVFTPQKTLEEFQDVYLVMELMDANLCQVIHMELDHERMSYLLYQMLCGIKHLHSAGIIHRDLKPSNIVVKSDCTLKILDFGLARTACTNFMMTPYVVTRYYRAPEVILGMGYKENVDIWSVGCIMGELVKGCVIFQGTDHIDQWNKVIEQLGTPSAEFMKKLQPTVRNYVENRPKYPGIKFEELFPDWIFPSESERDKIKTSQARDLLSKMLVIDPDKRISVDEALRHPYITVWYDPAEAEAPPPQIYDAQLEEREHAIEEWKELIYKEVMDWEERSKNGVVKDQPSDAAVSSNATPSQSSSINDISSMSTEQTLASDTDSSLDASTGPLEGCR

In the case of `O=S(=O)(CCNCc1ccc(-c2ccc3ncnc(Nc4ccc(OCc5cccc(F)c5)c(Cl)c4)c3c2)o1)c1ccccc1`, the inhibition in experiment [1] is -0.68%; in experiment [2], 3.49%; in [3], 5.29%; in experiment [4], -0.71%; in [5] it was 0.19%; in experiment [6] it was 3.86%. In addition, the inhibition turned out to be 2.88% in [7]; 3.49% in experiment [8]; 4.1% in experiment [9]; 2.66% in [10]; 2.57% in experiment [11]; 0.47% in experiment [12]. Besides, the inhibition turned out to be 4.11% in experiment [13]; 3.74% in [14]; 5.4% in experiment [15]; 5.87% in experiment [16]; 5.2% in experiment [17]; 7.56% in [18]. The inhibition in experiment [19] is 8.99%; in experiment [20] it was 6.61%.
As to `CS(=O)(=O)CCNCc1coc(-c2ccc3ncnc(Nc4ccc(OCc5ccccc5)cc4)c3c2)c1`, the inhibition was 0.66% in experiment [1]; 1.48% in experiment [2]; 2.33% in experiment [3]; -0.25% in [4]; 1.83% in experiment [5]; 3.02% in experiment [6]. Further, the inhibition in experiment [7] was 4.76%; in [8], 2.99%; in experiment [9] it was 4.78%; in experiment [10], 2.21%; in [11] it was 6.33%; in experiment [12], -1.59%. Besides, the inhibition in experiment [13] came to 2.97%; in experiment [14], 0.96%; in experiment [15] it was 8.92%; in experiment [16] it was 1.82%; in experiment [17], 2.72%; in experiment [18], 2.46%. The inhibition in experiment [19] came to 3.11%; in experiment [20], 3.44%.
For the compound `c1ccc(-c2nc3n(c2-c2ccc4c(c2)OCO4)CCC3)nc1`, the inhibition in experiment [1] was 1.02%; in experiment [2] it was 1.52%; in experiment [3], 6.32%; in [4], 1.24%; in experiment [5] it was 5.19%; in [6], 1.61%. Moreover, the inhibition in experiment [7] came out at 1.95%; in [8] it was 1.93%; in experiment [9] it was 5.52%; in [10], 2.03%; in [11], 6.89%; in [12], 0.04%. In addition, the inhibition was 0.44% in experiment [13]; -0.4% in experiment [14]; -0.33% in experiment [15]; 1.36% in experiment [16]; 1.96% in experiment [17]; -0.55% in experiment [18]. Moreover, the inhibition was found to be 0.62% in experiment [19] and 0.29% in experiment [20].
Turning to `Cc1cccc2c1NC(=O)/C2=N\Nc1ccc(S(N)(=O)=O)cc1`, the inhibition is 3.84% in experiment [1]; 1.06% in experiment [2]; 5.61% in experiment [3]; 0.89% in experiment [4]; 1.16% in [5]; 2.62% in experiment [6]. Further, the inhibition was 3.24% in experiment [7]; 3.97% in [8]; 8.42% in experiment [9]; 3.71% in experiment [10]; 7.38% in experiment [11]; 1.24% in [12]. Moreover, the inhibition is 4.95% in experiment [13]; 2.16% in experiment [14]; 1.3% in experiment [15]; 1.94% in experiment [16]; 4.49% in experiment [17]; 2.25% in [18]. For the same compound, the inhibition was determined as 0.43% in experiment [19] and 2.41% in [20].
Turning to `FC(F)(F)c1cccc(-c2nn3ncccc3c2-c2ccnc(Nc3ccc4c(c3)OCCO4)n2)c1`, the inhibition in experiment [1] was 0.79%; in [2], 1.23%; in experiment [3], 2.77%; in [4], 0.78%; in [5], 0.83%; in experiment [6], 2.54%. Besides, the inhibition in [7] is 3.26%; in experiment [8], 5.83%; in experiment [9], 22.4%; in experiment [10], 5.36%; in experiment [11], 33.3%; in experiment [12], -2.65%. Further, the inhibition in [13] is 3.4%; in experiment [14], -0.63%; in experiment [15] it was 3.75%; in experiment [16] it was 4.15%; in experiment [17], 20.4%; in experiment [18] it was 1.58%. Besides, the inhibition in [19] was 4.01%; in [20] it was 1.85%.
For the compound `Clc1ccc(-c2nn3ncccc3c2-c2ccnc(Nc3ccccc3)n2)cc1`, the inhibition was determined as 2.2% in experiment [1]; 2.68% in experiment [2]; 5.74% in experiment [3]; 1.65% in [4]; 3.34% in experiment [5]; 1.34% in experiment [6]. Besides, the inhibition in [7] is 0.66%; in experiment [8], 1.79%; in experiment [9], 12.2%; in experiment [10] it was 2.61%; in experiment [11], 26.2%; in [12], 1.35%. Besides, the inhibition is 3.25% in experiment [13]; 0.5% in experiment [14]; 2.83% in [15]; 16.6% in experiment [16]; 73.4% in [17]; -0.11% in [18]. Moreover, the inhibition in experiment [19] is 1.18%; in experiment [20], -0.01%.
With `COc1ccc(-c2oc3ncnc(N)c3c2-c2ccc(NC(=O)Nc3cc(C(F)(F)F)ccc3F)cc2)cc1`, the inhibition was 4.8% in [1]; 0.67% in experiment [2]; 2.07% in experiment [3]; -0.07% in experiment [4]; 2.26% in experiment [5]; 1.92% in experiment [6]. Besides, the inhibition in experiment [7] was 5.52%; in experiment [8], 3.93%; in experiment [9], 17.3%; in experiment [10] it was 3.17%; in [11], 15.2%; in [12], 13.5%. Besides, the inhibition in experiment [13] came out at 62%; in [14], 68.7%; in experiment [15], 88.8%; in experiment [16], 7.38%; in experiment [17], 19.9%; in experiment [18] it was 7.13%. Besides, the results for the inhibition in experiment [19] and in experiment [20] were 6.23% and 3.48%, respectively.

As usually defined, the inhibition is the drop in the measured response relative to a control, in per cent.
